Source: PubChem BioAssay (several laboratories)
Most compounds without a hit are left out; they make up all but 12% or so of the library.
L major viab: Leishmania major promastigote growth inhibition, primary screen; 200,000 compounds, 9% hits; Leishmania major promastigotes, resazurin fluorescence viability; inhibition, % at 10 µM; in the data active means inhibition above about 50%;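 further: promastigotes grown with compound for 44 hours at 28 °C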
CHOP inhibitor: inhibitors of CHOP promoter induction, primary screen, cell-based, unfolded protein response, luciferase reporter. inhibition, % at 10 µM. 220,000 compounds, 3.8% hits. CHO-K1 CHOP-promoter luciferase, tunicamycin-induced, 15-18 h;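 active means compounds that reduced the stress-induced luciferase reporter signal by more than about 70% of percent inhibition, limit read from the data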;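 further: 0% = tunicamycin plus vehicle and 100% = wells without tunicamycin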
Arbovirus inh: antivirals against arbovirus infection, primary screen, cell-based, full library, 10K replicate subset. arbovirus infection cell-based antiviral screen. 200,000 compounds, 0.37% hits. inhibition, % at 10 µM; in the data active means inhibition above about 30%
WT yeast gro inh: growth inhibition of WT strain, primary screen, mitochondrial fusion inhibitor project, WT and mutant strains, chemical genetic. mitochondrial fusion phenotypic screen. inhibition, % at 10 µM. 190,000 compounds, 2.1% hits. AID 1362, 2008; in the data active means inhibition above about 58%; tested in S. cerevisiae
Numbers without * were called inactive; x = not tested or not shown.

SMILES | L major viab | CHOP inhibitor | Arbovirus inh | WT yeast gro inh
Cc1ccc(Cn2ccc(NC(=O)c3cc4nc(-c5ccco5)cc(C(F)(F)F)n4n3)n2)cc1 | 1.6 | 92.8* | -0.9 | 9.0
CCOC(=O)NC(NCc1ccccc1Cl)(C(F)(F)F)C(F)(F)F | 0.0 | 95.1* | -2.1 | x
Cc1ccc(-n2nc(-c3ccco3)cc2C(=O)O)cc1 | x | 3.4 | x | x
COc1ccc(-n2nnnc2SCc2nc3ccccc3s2)cc1 | 0.4 | 82.1* | -4.9 | 7.5
Cc1ccc(C(=O)Nc2ccccc2-c2ccccc2)cc1S(=O)(=O)Nc1cccc(C)c1C | 62.7* | 21.5 | -23.4 | 37.5
N#Cc1c(Cl)nc2c(c1C#N)CCCC2 | x | 10.4 | x | x
NC(=O)NOCc1ccc(Cl)cc1Cl | 3.5 | 17.5 | 9.9 | 6.6
COc1ccccc1NC(CC(=O)c1ccccc1)C(=O)OCC(=O)c1ccc(F)cc1 (centres undefined) | 14.4 | -5.2 | 2.9 | 17.1
Cc1cc(C)nc(NS(=O)(=O)c2ccc(NC(=O)CCC3COc4ccccc4O3)cc2)n1 (centres undefined) | -3.8 | 77.4* | 5.0 | -12.6
COCCn1nnnc1CN1CCC(C)CC1 | 0.6 | 11.7 | 4.8 | -3.7
COc1ccc(N2CCN(CC(=O)NC(=O)NC(C)(C)C)CC2)cc1 | -5.2 | 18.7 | 17.4 | 15.0
O=C(CNc1ccc2ccccc2c1)N/N=C/c1ccc([N+](=O)[O-])o1 | 100.0* | 99.4* | 1.9 | 17.1
O=C(CC1NCCNC1=O)Nc1cccc([N+](=O)[O-])c1 (centres undefined) | -5.9 | -0.5 | 1.7 | -4.0
c1ccc(-c2noc(CSc3nnc(Cc4cccs4)n3-c3ccccc3)n2)cc1 | 65.1* | 13.6 | -6.4 | -2.0
COc1c(S(=O)(=O)n2nc(C)cc2C)ccc(Cl)c1Cl | 8.8 | 41.5 | -0.3 | 10.2
Cc1cc(N)nc(C)c1C#N | -6.7 | 6.8 | 6.3 | 7.5
NC(=S)N/N=C1\CCSc2ccc(Cl)cc21 | x | 17.3 | x | x
CN(Cc1cn(-c2ccccc2)nc1-c1ccc2c(c1)OCO2)Cc1nccn1C | 24.4 | 33.5 | -5.4 | 14.4
CCCCCn1c(CCC(=O)Oc2ccccc2OC)nc2c1c(=O)[nH]c(=O)n2CCCC | 2.4 | 71.3* | 7.6 | 1.7
COc1ccc(C2/C=C\CN(C(=O)Nc3ccc(C(F)(F)F)cc3)CC(=O)N2Cc2ccc(F)cc2)cc1 (centres undefined) | x | 75.3* | x | x
COc1ccc(-c2c(C)[nH]n3c(=O)c(Cc4ccccc4)c(C)nc23)cc1 | 81.0* | -25.1 | -12.3 | -5.7
Cc1cc(OCc2nnc(SCC(=O)OC3CCCCC3)o2)ccc1Cl | 4.3 | 36.8 | -1.0 | 8.6
Cc1oc(-c2cccc(Cl)c2)nc1CN1CCC(C(=O)NCc2cccnc2)CC1 | -4.8 | 33.3 | 11.7 | 4.5
CCOC(=O)c1[nH]n(-c2ccc(Cl)cc2)c(=O)c1C | 52.2* | -1.2 | 6.6 | 1.9
CC(C)(C)NC(=S)Nc1ccc(Br)cc1 | 10.1 | 24.5 | 14.6 | 19.9
SMILES | L major viab | CHOP inhibitor | Arbovirus inh | WT yeast gro inh
COc1ccc(OC)c(N(CC(=O)Nc2ccc3c(c2)OCCO3)S(C)(=O)=O)c1 | -0.4 | 36.6 | 4.6 | 9.5
Cc1cccc(NS(=O)(=O)c2cc(NC(=O)CC(=O)c3ccc([N+](=O)[O-])cc3)ccc2C)c1 | 19.4 | 93.0* | 8.0 | -13.9
Cc1ccc(Sc2ccc(NC(=O)CCl)cc2)c(C)c1 | 97.5* | 83.7* | -7.8 | 64.0*
CC(=O)Nc1ccc(C(F)(F)F)cc1Cl | x | -0.1 | x | x
Nc1cccc(CCc2nc3cc4ccccc4cc3[nH]2)c1 | 97.1* | -7.0 | -18.2 | -4.4
CC(C)Nc1ccc(Nc2ccnc3cc4ccccc4cc23)cc1 | x | 12.2 | x | x
CC(C)(CNC(=S)NCCc1ccccc1)CNC(=S)NCCc1ccccc1 | 95.4* | 22.2 | -17.8 | 30.5
CN(C)CCOc1ncnc2c1oc1ccccc12 | 9.8 | 4.3 | -2.2 | 41.4
Cn1c2ccccc2c(=O)c2c(=O)n(Cc3ccccc3)c(-c3ccc(F)cc3)nc21 | x | -27.7 | x | x
CN1CCCC2(CCCN(Cc3nc(Cc4cccc(C(F)(F)F)c4)no3)C2)C1 (centres undefined) | 44.2 | -7.2 | -12.4 | 15.5
CC(C)C(c1nnnn1Cc1ccc(F)cc1)N1CCN(C2CCCC2)CC1 (centres undefined) | 3.5 | 17.6 | 2.0 | -6.1
COc1cccc(-c2nnc3n2N=C(c2cc(OC)ccc2OC)CS3)c1 | 26.6 | 48.2 | 3.3 | 16.0
N#Cc1cc([N+](=O)[O-])ccc1NC(=O)COC(=O)C12CC3CC(CC(C3)C1)C2 | 12.9 | 36.8 | 23.4 | 35.3
Nc1c(Cl)nc(-c2ccccc2)nc1Cl | -7.9 | -1.8 | -3.1 | 0.3
O=C(O)CCc1ccc(-c2cccs2)n1CC(=O)Nc1ccccc1C(F)(F)F | -6.2 | -12.8 | 2.0 | -3.9
Cc1ccccc1Cn1c(=O)n(CCC(=O)NCc2ccc3c(c2)OCO3)c(=O)c2ccccc21 | -6.5 | 87.5* | -10.8 | -12.3
CC(=O)Nc1ccc(N2CCCC(C)C2)c([N+](=O)[O-])c1 (centres undefined) | 11.0 | 14.4 | -3.0 | 20.6
CC(NC(=S)NCCCN1CCOCC1)C1CC2CCC1C2 (centres undefined) | 87.0* | 2.2 | 14.7 | 59.4*
O=C(Nc1nnc(-c2ccc3c(c2)OCCO3)o1)c1ccc(Cc2ccccc2)cc1 | -0.8 | 96.9* | -18.4 | 61.1*
CC1(C)NC(=O)N(CCCSc2ccc(Cl)cc2)C1=O | 12.5 | 47.6 | -2.1 | 14.3
COc1cc(CNn2cn[nH]c2=S)cc(Cl)c1OCc1ccc(F)cc1 | -4.0 | -1.7 | -3.0 | 66.0*
S=C(NCCCc1ccccc1)Nc1ccc(Cl)cc1 | 90.2* | 76.7* | -40.2 | 72.4*
Cc1ccccc1CS(=O)(=O)Cc1ccc(C(=O)NCCCN2CCCC2=O)o1 | -5.4 | 72.8* | 2.6 | -10.6
O=C(NNC1=Nc2cccc3cccc1c23)c1ccc(Br)cc1 | 82.1* | -40.0 | -14.8 | 56.9
COc1ccc(N(CC(=O)N/N=C/c2ccc3c(c2)OCO3)S(=O)(=O)c2ccccc2)cc1 | -1.7 | 3.0 | -4.8 | -2.6
SMILES | L major viab | CHOP inhibitor | Arbovirus inh | WT yeast gro inh
Cc1nnc(SC(C)C(=O)Nc2ccc(Cl)cn2)n1Cc1ccccc1 (centres undefined) | -0.8 | 10.0 | -35.9 | 5.9
CN(c1ccccc1)S(=O)(=O)c1cccc(NC(=O)Cn2cnc3ccccc3c2=O)c1 | 97.8* | 49.9 | 1.7 | -9.2
CCOC(=O)C1C(=O)NC(SCC(=O)OC)=C(C#N)C1c1ccccc1OCC (centres undefined) | -4.4 | 27.1 | 4.2 | 2.5
Cc1ccc(F)cc1NC(=O)c1cnccn1 | -6.8 | 27.1 | 12.3 | 3.7
COc1cc(/C=C(\C#N)C(=O)NC2CCCCC2C)ccc1OS(=O)(=O)c1ccc(C)cc1 (centres undefined) | 100.1* | 62.0 | -36.6 | 23.5
COc1cccc(CNCc2ccc(SC)cc2)c1OC | 7.2 | 37.1 | 9.0 | -4.4
CCOc1ccc(C(C(=O)NC2CCCC2)N(Cc2ccccc2)C(=O)c2nsc(Cl)c2Cl)cc1 (centres undefined) | 26.7 | 46.3 | -30.8 | 62.4*
CCOCCCNC(=O)COc1ccc(OC)cc1 | -6.7 | -5.0 | 3.0 | -0.3
CCn1c(=N)n(CC(=O)C23CC4CC(CC(C4)C2)C3)c2ccccc21 | 62.1* | 48.7 | -33.0 | 89.6*
